Screening data (PubChem BioAssay)
Tb PFK inh-1: T. brucei PFK enzyme inhibition; O15648; actives 0.17% (n = 330,000); T. brucei PFK, ADP-Glo luminescence; Potency, µM (doses to about 57.5 µM), usual class: inhibitors; also: nearly all actives have a fitted effect of over 60% in size
Target sequence (O15648 whole entry, looked up): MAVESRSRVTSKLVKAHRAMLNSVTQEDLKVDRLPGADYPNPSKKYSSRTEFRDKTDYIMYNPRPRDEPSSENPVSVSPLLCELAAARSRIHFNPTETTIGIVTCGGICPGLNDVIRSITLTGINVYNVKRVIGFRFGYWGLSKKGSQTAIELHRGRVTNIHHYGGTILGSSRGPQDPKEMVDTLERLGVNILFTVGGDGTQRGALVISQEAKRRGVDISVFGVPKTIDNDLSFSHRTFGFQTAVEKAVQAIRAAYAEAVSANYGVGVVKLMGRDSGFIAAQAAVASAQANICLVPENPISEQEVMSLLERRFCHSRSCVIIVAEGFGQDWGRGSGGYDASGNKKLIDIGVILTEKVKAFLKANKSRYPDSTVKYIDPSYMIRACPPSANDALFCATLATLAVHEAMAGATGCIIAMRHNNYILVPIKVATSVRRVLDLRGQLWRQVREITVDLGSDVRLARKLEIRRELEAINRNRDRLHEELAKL
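Luminescent ADP detection (ADP-Glo, two-step: ATP depletion then ADP-to-ATP conversion for luciferase) reported PFK activity after 45 min room-temperature reaction of 1.25 nM enzyme with 0.5 mM F6P and 0.1 mM ATP at pH 8.0.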
GLS inh: blocks human kidney-isoform glutaminase activity; GLS enzymatic activity, qHTS titration; Potency, µM (series often up to 45.5 µM), actives largely listed as inhibitors; actives 0.21% (n = 410,000)
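Enzyme dispensed in phosphate buffer (45 mM, pH 8.2, 0.02% Tween-20), compounds pinned in, then 1 mM L-glutamine solution and the glutamate oxidase–HRP–Amplex Red mix added; fluorescence read immediately and again after 30 min at room temperature.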
Tb PGK inh: inhibitors of T. brucei phosphoglycerate kinase; P07378; PGK/GAPDH coupled, Kinase-Glo luminescence, 60 min; Potency, µM (series often up to 57.5 µM), most hits filed as inhibitors; actives 0.043% (n = 380,000); AID 602233; also: nearly all actives have a fitted effect of over 60% in size
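Luminescent ATP detection (Kinase-Glo Plus) follows a 60-minute room-temperature incubation, with wells lacking PGK as controls. Buffer: 100 mM TEA (pH 7.6), 5 mM MgCl2, 0.01% Tween-20. Coupling enzyme GAPDH (100 nM final) supplies unstable 1,3-BPG in-well.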
USP2a block: USP2a (human) protease inhibition; USP2 core, Ub-CHOP2 coupled fluorogenic reporter, 485/531; Potency, µM (top dose mostly 38.3 µM), hits mostly inhibitors; actives 0.01% (n = 330,000)
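USP2 core (10nM final) preincubated 30min RT with compound in 20mM Tris-HCl pH 8.0, 2mM CaCl2, 2mM beta-mercaptoethanol, 0.05% CHAPS; 25nM Ub-CHOP2 plus 25nM reporter substrate added, fluorescence (Ex485/Em531) read after 60min.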
GCN5L2 inh: blocks human GCN5L2 histone acetyltransferase | GCN5L2 HAT assay, ThioGlo1 CoA-SH fluorescence | AID 504327 | Q92830 | actives 0.21% (n = 390,000) | Potency, µM (highest dose often 58.9 µM), hits mostly inhibitors
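Titration-based screen in which CoA formation is detected via maleimide probe ThioGlo1 (50uM) turning fluorescent on thiol reaction; substrates H3(1-25) 75uM and acetyl-CoA 70uM, GCN5L2 20nM, 20 min incubation at room temperature.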
TbPFK ATP: Tb phosphofructokinase inhibition, orthogonal luminescence | shares compounds with Tb PFK inh-1 | Tb PFK enzyme, ATP depletion, Kinase-Glo Plus luminescence | Potency, µM (doses to about 57.5 µM) | actives 47% (n = 1,100); calls by dose curve; also: nearly all actives have a fitted effect of over 60% in size
Tb PFK inh-2: T. brucei PFK enzyme inhibition, hit validation; shares compounds with Tb PFK inh-1; purified T. brucei PFK, ADP-Glo luminescence, 45 min; Potency, µM (top dose mostly 57.5 µM), usual class: inhibitors; actives 41% (n = 1,100); AID 504637; also: nearly all actives have a fitted effect of over 60% in size
A number is an active result; 0 = inactive; ? = inconclusive; - = no result given; [ ] = another dose, or the depositor's remark. Only some compounds are listed: those with a hit (about 0.52% of all), similar ones and a draw of the others. Unless noted, calls follow the shape of the dose curve; as a rule, active = well fitted curve in the direction sought with a large enough effect; inconclusive = small, poorly fitted or top-dose-only effect, or another doubt; inactive = no such curve, though single readings can be large; an effect the other way counts as inactive or inconclusive.

SMILES | Tb PFK inh-1 | GLS inh | Tb PGK inh | USP2a block | GCN5L2 inh | TbPFK ATP | Tb PFK inh-2
CC1=C(C(=O)Nc2ccccc2)C(c2ccc[nH]2)n2ncnc2N1 (configuration not stated) | ? | ? | - | ? | ? | ? | 0
CCc1ccccc1NC(=O)CSc1ccsc1[N+](=O)[O-] | ? | 0 | ? | 0 | 0 | ? | ?
O=C(Cc1ccc(Br)cc1)N1CCN(Cc2ccccc2)CC1 | 0 | 0 | 0 | 0 | 0 | - | -
N#Cc1cccc(NC(=O)N2CC[C@@]3(CCCN(C(=O)Oc4ccccc4)C3)C2)c1 | - | - | - | - | 0 | - | -
O=C(O)C1C2CCC(O2)C1C(=O)Nc1cccc(Br)c1 (configuration not stated) | 0 | 0 | 0 | 0 | 0 | - | -
Cc1cc([N+](=O)[O-])nn1CCCC(=O)Nc1sc2c(c1C(N)=O)CCCC2 | ? | 0 | 0 | 0 | 0 | 26.9µM | 23.9µM
Cc1c(Br)c([N+](=O)[O-])nn1CC(=O)Nc1ccc(C(N)=O)cc1 | 19µM | 0 | 0 | 0 | 0 | 13µM | 27µM
CCCC(C)(COC(N)=O)COC(=O)NC1CC1 (configuration not stated) | - | 0 | - | - | 0 | - | -
NCC(N)C(=O)c1ccccc1 (configuration not stated) | - | - | - | - | 0 | - | -
CC[C@@H]1/C=C/C=C/C[C@H](C)[C@@H](O)[C@](C)(O)C(=O)[C@H](C)[C@@H](O)[C@H](C)C(=O)[C@H](C)[C@@H](O)[C@H](C)/C=C/C(=O)O[C@H]2[C@@H](C)[C@@H](CC1)O[C@@]1(CC[C@@H](C)[C@@H](C[C@H](C)O)O1)[C@@H]2C | - | - | - | - | 0 | - | -
O=C(O)c1ccc(Nc2ncnc3c2cnn3Cc2ccccc2)cc1 | ? | 0 | 0 | 0 | 0 | ? | ?
Oc1ccc(C(=S)N2CCN(Cc3ccccc3)CC2)cc1 | ? | 0 | 0 | 0 | 0 | 9.5µM | 19µM
Brc1ccc(CN2C3=NCCCN3c3ccccc32)cc1 | ? | 0 | 0 | 0 | 0 | 26.9µM | ?
COc1ccc(CCNC(=O)c2cc3c(=O)n4cccc(C)c4nc3n(Cc3ccco3)c2=N)cc1OC | ? | 0 | 0 | 0 | 0 | 0 | 0
O=C1CN=C(c2ccccc2Cl)c2cc(Cl)ccc2N1Cc1cccc(Cl)c1 | - | 0 | 0 | - | 0 | - | -
CCNS(=O)(=O)c1ccc(NC(=O)Cn2cc([N+](=O)[O-])cn2)cc1 | 12µM | 0 | 0 | 0 | 0 | 12µM | ?
COc1cc(/C=C2/SC(=S)N(Cc3ccccc3)C2=O)ccc1OCC(=O)O | 0 | 0 | 0 | 0 | ? | - | -
O=C(CCC(=O)N1CCOc2ccc(Cl)cc21)NCCN1CCOCC1 | ? | 0 | 0 | 0 | ? | ? | ?
COc1ccc(NC(=O)N2CCC3(CC2)CCN(C(=O)Oc2ccccc2)CC3)cc1 | - | - | - | - | 0 | - | -
O=C(COc1ccc(Cl)cc1Cl)N/N=C/c1ccc[nH]1 | ? | 0 | 0 | 0 | 0 | 6.75µM | 15.1µM
CC(NC(=O)CCl)c1ccc(Cl)c(Cl)c1 (configuration not stated) | 19µM | 0 | 0 | 0 | 0 | 21µM | 24µM
O=C1NC(=O)[C@]2(Cc3ccccc3N3CCN(c4ccccc4)CC32)C(=O)N1Cc1ccccc1 (some centres not stated) | 0 | 0 | 0 | ? | 0 | - | -
CCOC(=O)c1c(NC(=O)c2c(N)n(CCCOC)c3nc4ccccc4nc23)sc2c1CCCC2 | 0 | 0 | 0 | 0 | 0 | - | -
COCCN(C(=O)CCl)c1c(C)cccc1C | - | - | - | - | 0 | - | -
CCN(CC)C(=O)c1ccc(NC(=O)c2ccc3c(c2)NC(=O)CS3)cc1 | 0 | 0 | 0 | 0 | 0 | - | -
SMILES | Tb PFK inh-1 | GLS inh | Tb PGK inh | USP2a block | GCN5L2 inh | TbPFK ATP | Tb PFK inh-2
Cc1ccc2cc3c(ccc4ccccc43)c3c2c1CC3 | - | - | - | - | 0 | - | -
O=C1c2ccccc2C(=O)N1/N=C/c1ccc(O)c(O)c1O | 19µM | ? | 0 | 0 | 0 | 11µM | 27µM
O=C(O)COc1ccc(Cl)cc1Cl | - | 0 | 0 | - | 0 | - | -
Cc1[nH]c2ccccc2c1C(=O)CN1C(=O)C(=O)N(Cc2ccco2)C1=O | ? | 0 | 0 | 0 | 0 | 0 | ?
Cc1nn(Cc2ccccc2)c(Cl)c1C(=O)O | 0 | 0 | 0 | 0 | 0 | - | -
O=c1ccnc(NCCc2ccccc2)[nH]1 | 9.5µM | 0 | 0 | 0 | 0 | 21µM | 27µM
N#CCCn1cc(C(=O)Nc2ccc([N+](=O)[O-])cc2)c(-c2ccccc2)n1 | 0 | 0 | 0 | 0 | 0 | - | -
O=S1(=O)CCN(Cc2ccc(Cl)c(C(F)(F)F)c2)CC1 | ? | 0 | 0 | 0 | 0 | 24µM | ?
O=C(Nc1cccc(F)c1)N1CC2(CCNCC2)C1 | - | - | - | - | 0 | - | -
CN1[C@@H]2CC[C@H]1CC(OC(c1ccc(F)cc1)c1ccc(F)cc1)C2 (some centres not stated) | - | - | - | - | 0 | - | -
CCOP(=S)(OCC)OCCSCC | - | - | - | - | 0 | - | -
[O]=[Cr](=[O])([OH])[O][Cr](=[O])(=[O])[OH] | - | 0 | - | - | ? | - | -
Clc1cccc(CN2C3=NCCCN3c3ccccc32)c1 | ? | 0 | 0 | 0 | 0 | ? | ?
COc1cc(CNC(=O)CCCC/C=C/C(C)C)ccc1O | ? | 0 | 0 | 0 | 0 | - | -
C[C@H]1O[C@H](O[C@H]2[C@H](O)[C@@H](O)[C@@H](O)[C@H](O)[C@@H]2O)[C@@H](N)C[C@@H]1NC(=N)C(=O)O | - | - | - | - | 0 | - | -
Oc1cc(-n2cccn2)c(O)cc1-n1cccn1 | 19µM | ? | 0 | 0 | 0 | ? | ?
Clc1ccc(CN2C3=NCCN3c3ccccc32)cc1 | 23.9µM | 0 | 0 | 0 | 0 | 21.3µM | 26.9µM
COc1ccccc1N1CCN(Cc2ccc(Br)cc2)CC1 | 0 | 0 | 0 | 0 | ? | - | -
c1ccc2sc(C3(NCC4CC4)CCCCC3)cc2c1 | - | - | - | - | 0 | - | -
c1ccc(CCNCc2ccccc2)cc1 | 0 | 0 | 0 | 0 | 0 | - | -
